# HT1080NT lethal: kills 2HG-producing HT-1080-NT fibrosarcoma cells; Potency, µM (series often up to 46.1 µM), for inactives: top-dose activity, negative = less viability, most hits filed as cytotoxic; AID 686970; HT-1080-NT fibrosarcoma viability, CellTiter-Glo ATP luminescence, 48 h; 360,000 compounds, 1.6% hits;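 also: NT is the 2HG producing partner of a matched IDH1 knockdown line; potency is read from the fitted curve at half-maximal effect; 0% = DMSO-treated cells and -100% = media-only wells without cells; nearly all actives have a fitted effect of over 55% in size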
#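 HT-1080-NT; 750 cells/well; 5% FBS RPMI; 48 h compound, 37 degrees C; CellTiter-Glo luminescence; curve fitting and curve-class assignment.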
# DT40 TDP1 CPT: growth inhibition of DT40 Tdp1-/-;hTDP1 cells with camptothecin (screen for TDP1 inhibitors). Potency, µM (top dose mostly 46.2 µM), for inactives: at the highest dose activity change, negative = growth inhibition, hits mostly inhibitors. 420,000 compounds, 12% hits. chicken DT40 Tdp1-/-;hTDP1 cells + 20 nM CPT, ATP luminescence, 48 h; also: potency is read from the fitted curve at half-maximal effect; nearly all actives have a fitted effect of over 55% in size
#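 Chicken DT40 Tdp1-/- cells complemented with human TDP1, 400 cells/well, exposed to compounds plus 20 nM camptothecin for at least 48 h at 37 C; viability read as ATP content by CellTiter-Glo luminescence.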
# TDP1 cell noCPT: qHTS for Inhibitors of human tyrosyl-DNA phosphodiesterase 1 (TDP1): qHTS in cells in absence of CPT. DT40 Tdp1-/- hTDP1 cells, no CPT, ATP luminescence, 48 h. Potency, µM (doses to about 46.2 µM), for inactives: at the highest dose activity change, negative = growth inhibition, most hits filed as inhibitors. 420,000 compounds, 15% hits. AID 686978, 2013; also: potency is read from the fitted curve at half-maximal effect; nearly all actives have a fitted effect of over 55% in size
#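 Camptothecin absent (DMSO only). Human TDP1-complemented DT40 knockout cells, 400 cells/well, 37 °C for minimum 48 hr; ATP measured via CellTiter-Glo, 30 min dark incubation, luminescence.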
# IL-1B inflam inh: inflammasome signaling inhibition, IL-1 beta readout. 360,000 compounds, 4.7% hits. THP-1 LPS/ATP IL-1B secretion, AlphaLISA, 16 h; stronger effect = lower value. activity change, % at 57.5 µM; in the data active = activity change below about -50%; inconclusive = mostly about -30% to -49%
#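 Secreted IL-1B measured by AlphaLISA bead assay after 16 h compound exposure of THP-1 cells; compounds (final up to 57.5 uM) added 1 h before LPS (250 ng/mL) and ATP (1.25 mM) stimulation; lower signal means less secretion.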
# HT1080 IDH1KD tx: HT-1080 IDH1 knockdown cell toxicity (counter line); HT-1080 IDH1 knockdown viability, ATP luminescence, 48 h; Potency, µM (top dose mostly 46.1 µM), for inactives: top-dose activity, negative = toxicity, hits mostly cytotoxic; 360,000 compounds, 2% hits;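 also: potency is read from the fitted curve at half-maximal effect; 0% = DMSO wells and -100% = cell-free medium wells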
#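 Using the IDH1-knockdown HT-1080 line run in the same batch and compound series as the NT line, viability after 48 h at 37 °C was determined by CellTiter-Glo luminescence and expressed as % activity.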
# Active calls of the source: *; ? = inconclusive; / = no result shown. Rows were chosen to be rich in hits. Some 19% of all compounds tested hit in one or more screens of this group. Unless noted, calls follow the shape of the dose curve; as a rule, active = well fitted curve in the direction sought with a large enough effect; inconclusive = small, poorly fitted or top-dose-only effect, or another doubt; inactive = no such curve, though single readings can be large; an effect the other way counts as inactive or inconclusive. Unless noted, % is scaled to controls: 0 for no effect and ±100 for the full control effect.
SMILES,HT1080NT lethal,DT40 TDP1 CPT,TDP1 cell noCPT,IL-1B inflam inh,HT1080 IDH1KD tx
COC(=O)NC(NC(=S)Nc1ccc([N+](=O)[O-])cc1)C(Cl)(Cl)Cl (configuration not stated),-10%,7.3µM*,7.3µM*,-6,-6%
COc1ccc([N+](=O)[O-])cc1COc1cc(C)cc2oc(=O)cc(-c3ccccc3)c12,?,?,?,40,?
CN(c1ccccc1)S(=O)(=O)c1cccc(C(=O)NCCc2ccc(O)c(O)c2)c1,-26%,8.2µM*,12µM*,14,?
COC(=O)c1c(NC(=O)CN2C(=O)NC3(CCc4ccccc4C3)C2=O)sc2c1CCCCC2 (configuration not stated),-20%,21µM*,26µM*,24,-14%
Cc1cccc(NC(=S)NCc2ccc3c(c2)cc(C)n3C)c1C,-2%,12µM*,15µM*,-4,-9%
CC1(C)CC2(OC2c2ccccc2)C(=O)c2ccccc21 (configuration not stated),3%,-3%,?,-14,5%
COc1ccc(C(=O)Oc2c(Sc3ccccc3)c(C)nn2-c2ccccc2)c(OC)c1,/,18µM*,?,/,/
Cc1ccc(NC(=O)CN(C)S(=O)(=O)c2ccc(Br)s2)cc1F,-11%,2%,?,-62*,-11%
CC(=O)c1c(C)[nH]c(C(=O)COC(=O)C2(C)CC2(Cl)Cl)c1C (configuration not stated),-5%,18µM*,21µM*,0,-1%
CC1CN(c2ccccn2)C(C)CN1C(=S)Nc1ccccc1 (configuration not stated),11%,-1%,-1%,-7,23%
COC(=O)[C@]1(C)N[C@H](c2ccc(SC3CCCCC3)cc2)[C@@H]2C(=O)N(C)C(=O)[C@@H]21,5%,?,16µM*,22,14%
CC(C)c1c(C(=O)N/N=C/c2cccc(OCc3ccc(F)cc3)c2)nnn1-c1nonc1N,14%,?,16µM*,-83*,-3%
COc1cc(/C=N/NC(N)=S)ccc1OCc1ccc(C)cc1,?,5.2µM*,10µM*,-19,?
CCOC(=O)C1(CC2CCCCO2)CCN(Cc2ccccc2-c2ccco2)CC1 (configuration not stated),4%,?,21µM*,40,10%
COc1cccc(C(C)(O)c2nc(-c3cccs3)cs2)c1 (configuration not stated),-13%,?,?,14,0%
CNC(=S)N(CCc1ccc(OC)c(OC)c1)C1CC(=O)N(c2ccccc2)C1=O (configuration not stated),-8%,?,26µM*,/,?
COc1ccc(CNCC(=O)Nc2cc(C)nn2-c2nc(C)cc(C)n2)cc1OC,-4%,9.2µM*,8.2µM*,-4,-8%
CC(C)C[C@H]1COc2cc(N(C)CCO)ccc2S(=O)(=O)N1,-1%,-12%,-8%,9,4%
COc1ccc(Cl)cc1-c1cc(C(=O)NCc2ccc(C(F)(F)F)cc2)[nH]n1,0%,4.6µM*,7.3µM*,-19,-5%
CC1(C(=O)Nc2ccc3c(c2)OCCO3)CCN1C(=O)CC1CCCC1 (configuration not stated),6%,?,?,-4,21%
CCc1ccccc1NC(=O)C(=O)NCCCN1CCOCC1,/,2%,1%,/,/
O=C(COC(=O)C1CC1)Nc1nc(-c2ccc(F)c(F)c2)cs1,-1%,21µM*,10µM*,-29,-1%
CC(C)Oc1ccc(/C=C/C(=O)NCC2COc3ccccc3O2)cc1 (configuration not stated),-17%,8%,?,-72*,-22%
CC(C)(C)OC(=O)NCc1ccc(CNC(=O)c2[nH]cnc2C(=O)N[C@@H](Cc2ccccc2)C(=O)OCc2ccccc2)cc1,-27%,?,23µM*,4,-6%
COc1ccccc1CNC(=O)[C@H](C)NC(=O)C1CCN(C(=O)[C@@H](N)CCSC)CC1,0%,-2%,0%,42,-2%
CC(C)NS(=O)(=O)c1ccc(OCC(=O)N2CCN(c3ccccc3F)CC2)cc1,/,?,15µM*,/,/
O=C(c1cccs1)N1CCN(c2cc(Cl)ccc2Cl)CC1,-2%,-26%,?,-22,4%
Nc1ccn([C@@H]2O[C@H](CNCc3ccc(-c4cc(C(F)(F)F)ccc4Cl)o3)[C@@H](O)[C@H]2O)c(=O)n1,1%,1%,5%,?,-2%
COc1cccc(C(=O)COC(=O)CCCC(=O)NC2CCCCC2)c1,2%,0%,-10%,12,10%
